Tau FP inhib: inhibitors of human tau fibril formation; 280,000 compounds, 0.39% hits; Potency, µM (top dose mostly 57.7 µM), for inactives: top-dose activity, negative = inhibition, actives largely listed as inhibitors; AID 1468; P10636; K18 P301L tau heparin fibrillization, Alexa594 FP, 6 h; further: potency means the concentration at half of the fitted maximal effect; nearly all actives have a fitted effect of over 55% in size
Target sequence (P10636 561-689 P618L limits assumed): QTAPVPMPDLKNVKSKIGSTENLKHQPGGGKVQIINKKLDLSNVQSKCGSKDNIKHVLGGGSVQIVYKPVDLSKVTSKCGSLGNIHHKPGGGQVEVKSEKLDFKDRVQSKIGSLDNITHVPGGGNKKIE
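Human tau K18 […] P301L fragment, 15 uM unlabeled plus 0.24 uM Alexa 594-labeled tau (final), with compound and 20 uM heparin in 100 mM sodium acetate pH 7; 6 hr at 37 C, then Alexa 594 FP read.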
Sfp PPTase inh: blocks B. subtilis Sfp PPTase activity. Q9F4F7. Biochemical Sfp PPTase activity, qHTS. Potency, µM, for the others: largest response in the series, negative = inhibition, usual class: inhibitors. 310,000 compounds, 3.5% hits. AID 1490;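 further: the enzyme is Sfp with the accession as filed and its product quenches rhodamine fluorescence; potency means the concentration at half of the fitted maximal effect; 0% = enzyme reaction without inhibitor and -100% = no enzyme wells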
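Buffer: 50 mM Hepes-Na pH 7.6, 10 mM MgCl2, 0.01% Nonidet P-40, 0.01% BSA. Enzyme 15 nM, pre-exposed to compound 15 min; substrates then added and fluorescence change tracked over 30 min.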
Tau fibril ThT: inhibitors of human tau fibril formation, thioflavin T binding; P10636; recombinant tau K18 P301L, heparin-induced fibrillization, ThT fluorescence; Potency, µM (titrated, usually from 57.4 µM), for the others: at the top dose activity, negative = inhibition, most hits filed as inhibitors; 270,000 compounds, 2.1% hits; AID 1460; further: potency means the concentration at half of the fitted maximal effect; nearly all actives have a fitted effect of over 55% in size
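Aggregation was driven by heparin (20 uM final) acting on recombinant tau […] bearing P301L in 100 mM sodium acetate pH 7; fibrils were detected with Thioflavin T.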
Tau fluor cs: counter-screen for tau fibril formation inhibitors. tau K18 P301L (four-repeat tau fragment) Alexa594 fluorescence, heparin fibrillization. Potency, µM (titrated, usually from 57.7 µM), for inactives: at the top dose activity change, negative = decrease. 280,000 compounds, 0.93% hits; further: potency means the concentration at half of the fitted maximal effect; nearly all actives have a fitted effect of over 55% in size
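Human K18 P301L tau (15 uM unlabeled plus 0.24 uM Alexa 594-labeled, final) in 100 mM sodium acetate pH 7 was mixed with compound and 20 uM heparin and incubated 6 hr at 37 C.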
Coupling enz: inhibits coupling enzyme system, counter-screen for aldolase hits; coupling enzyme system counterscreen, AmpLite Red fluorescence; activity change, negative = inhibition, % at 58.2 µM, hits read low; 290,000 compounds, 0.67% hits; in the data active means activity change below about -30%
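Fluorescence at 525 nm excitation and 598 nm emission measured inhibition of the coupled detection system without aldolase. Compounds (at 57.5 uM final) were preincubated 10 min at room temperature with coupling enzyme reagent before a 20 min substrate/AmpLite Red step.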
Sfp PPTase conf: Sfp phosphopantetheinyl transferase inhibition, confirmation. shares compounds with Sfp PPTase inh. Sfp PPTase enzymatic assay, qHTS titration. Potency, µM (doses to about 114 µM), without a hit: at the highest dose activity change, negative = inhibition, actives largely listed as inhibitors. 380 compounds, 79% hits;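 further: potency means the concentration at half of the fitted maximal effect; plate controls were uninhibited Sfp reaction for no effect and no enzyme control for full effect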
Target sequence (Q9F4F7 whole entry, looked up): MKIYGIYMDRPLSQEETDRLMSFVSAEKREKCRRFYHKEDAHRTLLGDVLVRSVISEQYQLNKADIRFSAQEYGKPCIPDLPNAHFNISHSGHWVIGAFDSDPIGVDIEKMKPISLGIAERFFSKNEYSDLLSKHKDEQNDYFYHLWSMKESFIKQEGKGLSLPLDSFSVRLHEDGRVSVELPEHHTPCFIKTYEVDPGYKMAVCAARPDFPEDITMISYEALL
Sfp gel assay: Inhibits B. subtilis Sfp phosphopantetheinylation; Potency, µM, actives largely listed as inhibitors; 210 compounds, 20% hits; shares compounds with Sfp PPTase inh; AID 2707; purified Sfp, gel-based phosphopantetheinylation read-out;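 active means potency below 100 µM; inconclusive means dose-dependent response but potency above 100 µM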;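 further: band intensities scaled against SCH202676 control wells before curve fitting; potency is an IC50 for inhibitors of Sfp transfer activity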
Numbers without * were called inactive; i = inactive; ? = inconclusive; / = not tested or not shown; ! = a repeat was not active; [ ] = dose if it differs, or a comment. Compounds with a hit are over-represented: about 5.2% of the library has one in this group of screens. Unless noted, the call rests on the fitted dose curve; in most records, active means well fitted curve in the direction sought with a large enough effect; inconclusive means small, poorly fitted or top-dose-only effect, or another doubt; inactive means no such curve, though single readings can be large; an effect the other way counts as inactive or inconclusive. Unless noted, on the % scale 0 is the no-effect control and ±100 the full control effect.

SMILES | Tau FP inhib | Sfp PPTase inh | Tau fibril ThT | Tau fluor cs | Coupling enz | Sfp PPTase conf | Sfp gel assay
c1ccc(OCc2nnc3n2N=C(c2ccccc2)CS3)cc1 | -6% | 16µM* | ? | -17% | -11 | 17µM* | /
COc1ccc(Cn2ccnc2SCC(=O)Nc2cc(C(F)(F)F)ccc2Cl)cc1 | -10% | / | ? | ? | / | / | /
CCOc1cc(/C=N/NC(N)=O)cc(Br)c1OCc1ccccc1F | ? | -1% | -10% | ? | 2 | / | /
CCCC(=O)N1CCN(c2ccc(NC(=O)c3ccc4c(c3)OCCO4)cc2)CC1 | / | 7% | / | / | -3 | / | /
Nc1nnnn1CC(=O)N/N=C/c1cccs1 | 2% | 8% | -6% | -1% | 0 | / | /
COc1ccc(N2CC(NC(=O)c3ccc(Br)o3)CC2=O)cc1 (stereo not drawn) | -10% | / | -7% | -11% | / | / | /
CCOC(=O)c1[nH]c(C)c(CCC(=O)N2CCN(c3cccc(C)c3C)CC2)c1C | 0% | / | ? | -13% | / | / | /
COc1ccc(Nc2nc3[nH]c(=O)cc(O)c3s2)cc1 | 2% | 4µM* | 11% | 11% | -5 | 19µM* | i
COc1ccc2c(C)c(CCC(=O)NCc3ccc(C)cc3)c(=O)oc2c1 | -2% | / | -6% | -9% | / | / | /
CCn1c(CN2CCC(C)CC2)nc2cc(NC(=O)c3cccc([N+](=O)[O-])c3)ccc21 | 15% | / | ? | ? | / | / | /
C/C(=N/Nc1nc(-c2ccccc2)cc(-c2ccccc2)n1)c1ccc(N)cc1 | 0% | -21% | ? | ? | 0 | / | /
Cc1ccc(NC2CC(=O)N(c3ccc(N4CCCCC4)cc3)C2=O)cc1 (stereo not drawn) | 1% | -9% | ? | -15% | 0 | / | /
CC(C)c1ccc(Cn2ccc3c4c(N)nc(NC5CC5)nc4ccc32)cc1 | 7% | 5µM* | -13% | ? | -9 | 13µM* | ?
CCN1CCN(C(=S)c2ccc(OC)cc2)CC1 | 1% | 11µM* | -8% | 12% | -4 | 15µM* | i
O=C(CSc1nc2scc(-c3ccco3)c2c(=O)n1-c1ccccc1)NCC1CCCO1 (stereo not drawn) | -1% | 1.3µM* | ? | -8% | 3 | 42µM* | /
Nc1ccccc1Sc1nc2ccccc2[nH]1 | ? | 7.9µM* | 28µM* | 28µM*[quencher] | -1 | 37µM* | /
COC(=O)c1cc(=O)c(O)c2c(O)c(O)ccc2c1 | 7.9µM* | 32µM* | 3.5µM* | ? | -31* | 9.4µM* | i
COc1cccc(-n2nc(C(=O)O)c3ccccc3c2=O)c1 | -2% | -25% | -6% | -4% | 3 | / | /
Cc1ccc(C)c(N2CCN(C3(c4ccccc4)C(=O)c4ccccc4C3=O)CC2)c1 | -12% | / | -6% | -15% | / | / | /
CCOc1cccc2cc(-c3nc4sc(C(=O)Nc5ccc(C)cc5)c(C)c4c(=O)[nH]3)c(=O)oc12 | ? | / | -8% | -18% | / | / | /
O=C1N=C(N2CCOCC2)S/C1=C/c1ccc(-c2ccc(F)cc2)o1 | 5% | -4% | ? | -15% | -1 | / | /
O[C@@H]1CCN2Cc3ccccc3N=C12 | / | 2.8µM* | / | / | -7 | 2.1µM* | 0.69µM*
N[C@@H](CO)C(=O)NNCc1ccc(O)c(O)c1O | / | 28µM* | / | / | -19 | ? | 19µM*
O=C(Nc1ccc(Cl)cc1Cl)c1cc(S(=O)(=O)N2CCN(c3ccccc3F)CC2)ccc1F | ? | / | 5% | -5% | / | / | /
N[C@@H](Cc1ccccc1)c1nnc2sc(SCc3ccccc3)nn12 | -2% | 45µM* | -16% | 0% | 1 | 66µM* | /
SMILES | Tau FP inhib | Sfp PPTase inh | Tau fibril ThT | Tau fluor cs | Coupling enz | Sfp PPTase conf | Sfp gel assay
C[C@@](Cc1ccc(O)c(O)c1)(NN)C(=O)O | ? | 20µM*! | 14µM*! | ? | 0 | ? | 6.2µM*
Clc1ccccc1-c1nn2c(-c3ccncc3)nnc2s1 | -6% | 16µM* | -11% | -3% | 6 | 13µM* | /
CCOC(=O)c1c(NC(=O)c2ccccc2)sc2c1CCc1ccccc1-2 | ? | 1.3µM* | ? | -17% | 2 | 13µM* | /
O=C(c1cccc(F)c1)N1CCC2(CC1)CN(c1ccccc1)C2 | / | -11% | / | / | 6 | / | /
CN1C(C(=O)Nc2ccccn2)=C(O)c2sccc2S1(=O)=O | -2% | 50µM*! | -8% | -9% | 0 | 12µM* | i
Cc1nn(-c2ccccc2)c2nc(-c3ccco3)cc(C(=O)O)c12 | -11% | 13µM* | ? | -18% | 11 | 21µM* | ?
Cc1cccc(CSc2ccc(-c3ccco3)nn2)c1 | -5% | ? | -15% | -7% | 0 | / | /
CCOC(=O)Cc1nnc(NC(=O)c2ncn[nH]2)s1 | -4% | 14µM* | 1% | 4% | -1 | -4% | i
Cc1ccc(C(=O)N2CCCC(Nc3ccc(F)cc3)C2)cc1C (stereo not drawn) | / | 9% | / | / | / | / | /
C1=C(c2ccccc2)CCN(c2nc3ccccc3n3cnnc23)C1 | 8% | 28µM* | ? | -13% | 0 | 37µM* | /
Cc1ccc(-c2cc(C(=O)O)c3cc(Br)ccc3n2)o1 | ? | 3.2µM* | 20µM* | -16% | -6 | 3.7µM* | i
CC(=O)N1CCN(c2ccc(NCc3ccc4c(c3)OCO4)cc2)CC1 | ? | 16µM* | 16µM* | ? | -33* | 21µM* | i
CCN1CCN(C(=S)c2ccc(Cl)cc2)CC1 | ? | 2.2µM* | ? | -21% | -54* | 13µM* | i
CN1CCN(C(c2cccnc2)c2ccc3cccnc3c2O)CC1 (stereo not drawn) | -7% | 2.8µM* | 8% | -3% | -2 | 42µM* | /
O=c1c(-c2cccc(Cl)c2)nc2cncnc2n1-c1ccccc1 | / | 8% | / | / | 2 | / | /
O=C(CC1C(=O)N(c2ccc(F)cc2)C(=O)N1Cc1ccc2c(c1)OCO2)Nc1ccc(Cl)cc1 (stereo not drawn) | ? | / | 3% | ? | / | / | /
O=C(CSc1nnc(SCC(=O)c2ccco2)s1)c1ccco1 | 1% | 14µM* | -8% | -8% | -1 | 47µM* | ?
N[C@@H](Cc1ccc(O)c(O)c1)C(=O)O | / | 40µM* | / | / | -1 | -6%[53.7 µM] | ?
Cc1nn(-c2ccccc2)cc1/C=N/NC(N)=S | 0% | 25% | -8% | -8% | 0 | / | /
